Assay outcomes: PubChem, National Center for Advancing Translational Sciences (NCATS)
Tau fluor counter – counter-screen for tau fibril formation inhibitors. AID 1463. Potency, µM (series often up to 57.7 µM). actives 0.93% (n = 280,000). tau K18 P301L Alexa594 fluorescence, heparin fibrillization; note: nearly all actives have a fitted effect of over 55% in size
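Human K18 P301L tau (15 uM unlabeled plus 0.24 uM Alexa 594-labeled, final) in 100 mM sodium acetate pH 7 was mixed with compound and 20 uM heparin and incubated 6 hr at 37 C.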
TR SRC2 fluor cs – alters Texas Red total fluorescence, flagging assay interference; Potency, µM (top dose mostly 106 µM); actives 0.29% (n = 280,000); TRb/SRC2 Texas Red total fluorescence interference; active = well fitted curve in either direction with a large enough effect; inconclusive = small, poorly fitted or top-dose-only effect
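Flags fluorescent or light-absorbing compounds by total fluorescence, S + 2P, at 555 nm excitation and 632 nm emission. Mixture: 20 nM Texas Red SRC2 peptide, 0.6 uM human TRb LBD, 1 uM T3, 5% DMSO; compound exposure 5 h at ambient temperature.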
KDM4E inh – blocks human JMJD2E demethylase activity | JMJD2E catalytic domain, FDH-coupled NADH fluorescence (FDH is formaldehyde dehydrogenase) | Potency, µM (highest dose often 57.1 µM), most hits filed as inhibitors | actives 1.6% (n = 230,000) | AID 2147; active = well fitted inhibition curve with a large enough effect, not every such curve was filed as active; inconclusive = small, poorly fitted or top-dose-only effect, or another doubt; inactive = no such curve, though single readings can be large or run the other way; note: nearly all actives have a fitted effect of over 50% in size
Target sequence (B2RXH2 1-337 limits assumed): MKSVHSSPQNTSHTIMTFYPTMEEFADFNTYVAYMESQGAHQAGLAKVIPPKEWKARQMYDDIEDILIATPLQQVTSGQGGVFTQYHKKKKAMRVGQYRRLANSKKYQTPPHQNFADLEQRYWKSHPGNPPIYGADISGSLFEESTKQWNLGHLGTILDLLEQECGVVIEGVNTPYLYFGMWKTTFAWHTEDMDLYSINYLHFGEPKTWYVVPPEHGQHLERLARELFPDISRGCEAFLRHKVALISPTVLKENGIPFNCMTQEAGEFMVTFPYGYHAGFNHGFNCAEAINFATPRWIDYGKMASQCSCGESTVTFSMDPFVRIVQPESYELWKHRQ
Tau FP inhib – inhibitors of human tau fibril formation; P10636; K18 P301L tau heparin fibrillization, Alexa594 FP, 6 h; Potency, µM (doses to about 57.7 µM), usual class: inhibitors; actives 0.39% (n = 280,000); AID 1468; note: nearly all actives have a fitted effect of over 55% in size
Target sequence (P10636 561-689 P618L limits assumed): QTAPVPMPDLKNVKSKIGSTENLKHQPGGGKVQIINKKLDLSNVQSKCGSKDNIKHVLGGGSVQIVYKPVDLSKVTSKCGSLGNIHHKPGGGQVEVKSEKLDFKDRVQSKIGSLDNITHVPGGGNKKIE
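Human tau K18 […] P301L fragment, 15 uM unlabeled plus 0.24 uM Alexa 594-labeled tau (final), with compound and 20 uM heparin in 100 mM sodium acetate pH 7; 6 hr at 37 C, then Alexa 594 FP read.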
Tau ThT inhib – inhibitors of human tau fibril formation, thioflavin T binding; P10636; Potency, µM (doses to about 57.4 µM), actives largely listed as inhibitors; actives 2.1% (n = 270,000); recombinant tau K18 P301L, heparin-induced fibrillization, ThT fluorescence; note: nearly all actives have a fitted effect of over 55% in size
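ThT emission at 510 nm, taken 1 hr after adding 30 uM dye, quantifies aggregates formed when 20 uM heparin acts on human tau K18 P301L for 6 hr at 37 C.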
TRb SRC2 PPI – disrupts binding of human TR beta to SRC2; P10828; TRbeta-SRC2 peptide binding, fluorescence polarization; receptor liganded with 1 µM T3; Potency, µM (highest dose often 106 µM), actives largely listed as inhibitors; actives 0.065% (n = 280,000); AID 1469; note: nearly all actives have a fitted effect of over 50% in size
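TRb LBD 0.6 uM + Texas Red SRC2 peptide 20 nM, 1 uM T3, Tris buffer w/ 5% DMSO; compound pinned, 5 h RT; FP read ex 555/em 632; normalized to unbound and bound controls.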
Tau fibril TEM – Inhibits human tau fibrillization. shares compounds with Tau ThT inhib. recombinant tau K18 P301L fibrillization, TEM grading; stronger effect = higher value. fibril grade (0 = clumped fibrils, 4 = only tiny pieces) (concentration not given with the values). actives 70% (n = 45). AID 1719;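 active = compounds whose electron micrographs showed tau fibrils broken into shorter filaments or fragments, graded high on fibril breakup; inconclusive = micrographs gave an unclear fibril picture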
tau sediment – inhibitors of human tau fibrillization, sedimentation test | shares compounds with Tau ThT inhib | recombinant tau K18 P301L (four-repeat tau fragment), sedimentation SDS-PAGE densitometry | inhibition, % at 100 µM | actives 50% (n = 110); in the data active = inhibition above about 40%; inconclusive = no clear call, values can overlap the other calls; inactive = below about 18%
A number is an active result; – = inactive; ? = inconclusive; · = not tested or not shown; [ ] = dose if it differs, or a comment. The list is not random: actives were taken first. Their share in the collection is about 3.5%. Unless noted, calls come from the whole dose curve; as a rule, active = well fitted curve in the direction sought with a large enough effect; inconclusive = small, poorly fitted or top-dose-only effect, or another doubt; inactive = no such curve, though single readings can be large; an effect the other way counts as inactive or inconclusive.

SMILES | Tau fluor counter | TR SRC2 fluor cs | KDM4E inh | Tau FP inhib | Tau ThT inhib | TRb SRC2 PPI | tau sediment | others
O=C(Cn1c(=O)c(CNc2ccccc2)cc2cc3c(cc21)OCCO3)Nc1ccccc1Cl | ? | – | · | ? | 8.9µM | – | 62 | Tau fibril TEM=–
N=C1/C(=C/c2coc3ccccc3c2=O)C(=O)N=C2SC(c3ccco3)=NN12 | – | ? | ? | – | ? | ? | ·
Cn1cc(Cl)c(C(=O)Nc2cccc(Cl)c2Cl)n1 | – | – | – | – | – | – | –
COC(=O)c1nn(-c2ccc(OC)cc2)c(=O)c2c(N)sc(C)c12 | – | – | – | – | ? | – | 44 | Tau fibril TEM=?
CCOC(=O)c1nn(-c2ccc(Cl)cc2)c(=O)c2c(N)scc12 | · | · | · | · | · | · | 62
CCC(=NCc1ccccc1)C1=C(O)C(C(=O)OC)C(C)(C)CC1=O (stereo unspecified) | – | – | – | – | ? | – | ·
CC(C)(C)OC(=O)N1CCC(c2c(C(=O)NCCN3CCC(Cc4ccccc4)CC3)cnn2-c2ccc(F)cc2)CC1 | – | – | · | – | – | – | ·
CCCC(=O)NCCCCNC(=O)CCC | – | – | – | – | – | – | ·
O=C(O)CN1C(=O)/C(=C/c2ccc(-c3cccc(Cl)c3)o2)SC1=S | · | · | · | · | · | · | –
CCOC(=O)c1nn(-c2ccc(C)cc2)c(=O)c2c(N)scc12 | ? | – | ? | ? | 14µM | – | ?
CC(=O)Nc1nc(C)c(-c2csc(Nc3ccc(O)cc3)n2)s1 | 14µM[quencher] | – | ? | – | 8.9µM | – | ? | Tau fibril TEM=–
Cc1cc(N(CN2CCCC2=O)C(=O)c2ccccc2)no1 | – | – | – | – | – | – | ·
CCOc1ccccc1C1C(C(N)=O)=C(C)Nc2nc(-c3ccc(OC)cc3)nn21 (stereo unspecified) | – | – | – | – | – | – | ·
O=C(Nc1ccc(OC(F)(F)F)cc1)Nc1cccc([N+](=O)[O-])c1 | 1.8µM[quencher] | – | – | 4.5µM | ? | – | –
CCOC(=O)c1cc(C#N)c(SCC(=O)Nc2ccc(C(C)=O)cc2)[nH]c1=O | – | – | ? | – | ? | – | ·
Oc1ccccc1CNc1cccc2cccnc12 | 16µM[quencher] | – | ? | ? | 6.3µM | – | 61 | Tau fibril TEM=?
Cc1[nH]c(=O)c(C#N)cc1-c1ccncc1 | – | – | ? | – | – | – | –
Cc1ccc(C(=O)Nc2nc(=O)n(C(=O)CC(C)C)s2)cc1 | – | – | – | ? | ? | – | –
Cc1ccc(-c2nnc(Nc3ccc(Br)cc3)c3ccccc23)cc1S(=O)(=O)NCC1CCCO1 (stereo unspecified) | ? | – | · | ? | – | – | ·
O=C(Nc1ccccc1-c1nc2ccccc2[nH]1)c1ccc(N2C(=O)CCC2=O)cc1 | – | – | ? | – | – | – | ·
Nc1c(-c2ccccc2)cc[nH]c1=O | · | · | · | · | · | · | –
O=C1OCc2cccc([N+](=O)[O-])c21 | – | – | – | – | – | – | ·
CN(c1ccccc1)S(=O)(=O)c1nnc(NC(=O)C2CCCCC2)s1 | ? | ? | · | ? | 2.5µM | – | 80 | Tau fibril TEM=3
CCn1nccc1C(=O)Nc1cc(Cl)cc(Cl)c1 | ? | – | – | 28µM | ? | – | ?
COc1ccc(NC(=O)C2CCCN2S(=O)(=O)c2ccc3nc(-c4ccccc4)[nH]c3c2)cc1 (stereo unspecified) | – | – | · | – | – | – | ·
SMILES | Tau fluor counter | TR SRC2 fluor cs | KDM4E inh | Tau FP inhib | Tau ThT inhib | TRb SRC2 PPI | tau sediment | others
O=C1NN(c2ccccc2)C(=O)/C1=C\c1cccn1-c1ccc(Cl)c([N+](=O)[O-])c1 | – | – | – | – | ? | – | ·
CN(C)c1ccc(N2C(=O)CSC2=S)cc1 | ? | – | 6.3µM | ? | 4.5µM | – | –
CCn1c(CSc2nccn2C)nc2cc(C(=O)O)ccc21 | – | 13µM[fluorescent] | ? | ? | 4µM | ? | 56 | Tau fibril TEM=3
Cc1ccc2c(c1)NC(=O)C(CC(=O)NCc1cccnc1)O2 (stereo unspecified) | – | – | – | – | ? | – | ·
S=c1[nH]cnc2sc(Nc3ccccc3)nc12 | – | – | – | ? | ? | – | ·
N#Cc1cccc(NC(=O)c2ccc3c(c2)N(Cc2cccc(Cl)c2)C(=O)c2ccccc2S3(=O)=O)c1 | – | – | · | 13µM | – | – | –
O=C(Nc1cccc(-c2nc3ccccc3o2)c1)c1cc([N+](=O)[O-])ccc1N1CCOCC1 | ? | ? | · | ? | – | – | –
Cc1cccc(C=Nc2ccc3c(c2)oc2ccccc23)c1O | – | – | – | – | – | – | ·
CC(=O)Nc1nc(C)c(-c2csc(Nc3cccc([N+](=O)[O-])c3)n2)s1 | ? | – | – | ? | ? | – | –
CS(=O)(=O)N(CC(=O)Nc1cc(Cl)ccc1Cl)c1ccccc1 | – | – | – | – | – | – | ·
COc1ccc2[nH]c(=O)c(CNc3cccc(C)c3)cc2c1 | – | – | – | – | – | – | 85 | Tau fibril TEM=4
C(=N\Nc1nc2ccccc2s1)/c1ccccn1 | – | – | ? | – | ? | – | ·
COc1ccc(NC(=O)C(C(C)C)N2Cc3ccccc3C2=O)cc1 (stereo unspecified) | – | – | · | – | – | – | ·
CCOc1ccc(-c2n[nH]c(C)c2Oc2ccccc2OC)c(O)c1 | ? | – | – | – | – | – | ·
CC(=O)Cc1c(C(=O)O)c(C)nn1-c1ccccc1 | – | – | – | – | – | – | ·
CCc1oc(C(=O)O)cc1COC | – | – | – | – | – | – | ·
COC(=O)C1=COC(C)C2CN3CCc4c([nH]c5ccccc45)C3CC12 (stereo unspecified) | – | – | – | – | – | – | ·
CC(=O)c1cccc(NC(=S)NCCc2ccc(Cl)cc2)c1 | ? | – | – | ? | – | – | ·
CCOC(=O)c1nn(-c2ccc(F)cc2)c(=O)c2c(N)scc12 | – | – | – | –[2.34 µM] | – | – | 64
